LDHA block = qHTS assay for inhibitors of human lactate dehydrogenase. AID 1347041, 2019. activity change, % (values are at about 110 or 230 µM). purified LDHA, NADH/diaphorase-resazurin fluorescence; active compounds read low. 480,000 tested, 0.15% active. L-lactate dehydrogenase A chain (Homo sapiens), P00338; in the data active means activity change below about -30%; inconclusive means mostly about -25% to -30%
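Human LDH5 (2 nM) was incubated with 0.06 mM NADH and 0.2 mM pyruvate for 5 min at room temperature in Tris pH 7.4. Remaining NADH was coupled through diaphorase/resazurin, and resorufin fluorescence was read at 0 and 20 min.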
D2 PAM-1 = HTS Assay for Positive Allosteric Modulators of the Human D2 Dopamine Receptor: Primary Screen for Potentiators; D(2) dopamine receptor (Homo sapiens), P14416; HEK293 T-REx D2, calcium flux, EC20 dopamine potentiation; potentiation, % at 10 µM; 340,000 tested, 0.34% active; AID 485347, 2010;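 active means potentiation over 3 SD above the plate norm, cut at about 30% in these data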
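Using a no-wash calcium dye in inducible, force-coupled HEK293 Trex cells expressing D2, we tracked fluorescence each second for 180 s after compound, then for 180 s after EC20 dopamine to detect augmented signalling.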
D2 antag = HTS Assay for Allosteric Antagonists of the Human D2 Dopamine Receptor: Primary Screen for Antagonists | D(2) dopamine receptor (Homo sapiens), P14416 | HEK293 TREx D2 cells, calcium flux, dopamine EC80 | inhibition, % at 10 µM | 340,000 tested, 2% active | AID 485344, 2010; in the data active means inhibition above about 30%; inactive means below that, where a call was filed
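Dopamine at EC80 is the agonist stimulus; test compounds precede it by 180 s. Calcium flux read kinetically in a force-coupled, inducible HEK293 T-REx D2 cell line.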
D2 ag-1 = Beta-Arrestin HTS for Positive Allosteric Modulators of the Human D2 Dopamine Receptor: Agonists; 360,000 tested, 0.084% active; AID 624465, 2012; activation, % (no concentration beside the values); D(2) dopamine receptor (Homo sapiens), P14416; DiscoveRx PathHunter D2 beta-arrestin, luminescence, 90 min; 100% = 57 uM dopamine signal; in the data active means activation above about 40%; inconclusive means between about 15% and that limit
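DiscoveRx PathHunter D2 beta-arrestin cells (2,100/well) attached overnight, then compound-stimulated 90 min at 37 C in HBSS/10 mM HEPES/0.1% Tween-20 buffer; beta-galactosidase complementation read by luminescence after 1 h at ambient temperature. Dopamine 57 uM final (EC100) as control.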
D2 ag-2 = HTS Assay for Allosteric Agonists of the Human D2 Dopamine Receptor: Primary Screen for Agonists; D(2) dopamine receptor (Homo sapiens), P14416; HEK293 T-REx D2 cells, calcium flux agonist mode; activation, % at 2 µM; 340,000 tested, 0.53% active; AID 485358, 2010;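 active means activation over 3 SD above normal in the single-dose calcium agonist read, cut at about 30% in these data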
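HEK293 Trex D2 cells, tetracycline-induced, o/n 30 C 5% CO2; no-wash Ca dye, RT 30–90 min; 10-cycle baseline, 23 nl cpd added, kinetic Ca read 180 s; agonist hits = positive Ca response.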
D2 PAM-2 = Beta-Arrestin HTS for Positive Allosteric Modulators of the Human D2 Dopamine Receptor: Potentiators; D(2) dopamine receptor (Homo sapiens), P14416; 360,000 tested, 0.23% active; potentiation, % (concentration not given with the values); AID 624464, 2012; DiscoveRx D2 beta-arrestin cells, luminescence, 90 min; 100% = 57 uM dopamine signal; in the data active means potentiation above about 50%; inconclusive means mostly about 30% to 49%
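D2 cells co-treated with compound plus 50 nM dopamine (EC20) for 90 min at 37 deg C to detect potentiation. Beta-arrestin recruitment was read as enzyme-fragment luminescence after 1 h at ambient temperature. Full response was set by 57 uM dopamine.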
D3 ag = qHTS of D3 Dopamine Receptor Agonist: D3 Dopamine Receptor B-arrestin Agonist Confirmatory Assay | AID 720506, 2013 | DiscoveRx D3 beta-arrestin cells, luminescence, 90 min | shares compounds with D2 ag-2 | Potency, µM (top dose mostly 76.9 µM), usual class: activators | 2,300 tested, 4% active; further: nearly all actives have a fitted effect of over 70% in size
Target sequence (P35462 whole entry, looked up): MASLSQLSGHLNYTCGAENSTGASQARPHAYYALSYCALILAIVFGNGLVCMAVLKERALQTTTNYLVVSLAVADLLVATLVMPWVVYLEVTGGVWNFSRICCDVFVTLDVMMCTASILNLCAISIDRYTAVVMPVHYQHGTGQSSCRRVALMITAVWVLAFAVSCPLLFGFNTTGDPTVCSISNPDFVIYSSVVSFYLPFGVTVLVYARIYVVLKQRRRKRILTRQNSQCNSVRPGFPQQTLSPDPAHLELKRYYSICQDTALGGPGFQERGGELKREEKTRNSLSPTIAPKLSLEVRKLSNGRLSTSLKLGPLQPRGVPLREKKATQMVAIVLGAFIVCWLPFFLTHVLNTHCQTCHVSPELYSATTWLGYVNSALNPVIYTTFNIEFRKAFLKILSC
D2 ag-3 = qHTS of D3 Dopamine Receptor Agonist: D2 Dopamine Receptor B-arrestin Agonist Counterscreen | DiscoveRx PathHunter D2 beta-arrestin, luminescence, 90 min; response scale: percent relative to full dopamine signal | Potency, µM (series often up to 76.9 µM), hits mostly activators | shares compounds with D2 ag-2 | 2,300 tested, 5.9% active; further: nearly all actives have a fitted effect of over 70% in size
Hits are given with their value; – = inactive; ? = inconclusive; · = not tested or not shown; ! = not confirmed by another sample. Hits are enriched below; roughly 2.1% of the tested compounds scored in any of these assays. Unless noted, the call rests on the fitted dose curve; in most records, active means well fitted activation curve with a large enough effect; inconclusive means small, poorly fitted or top-dose-only effect; inactive means flat fitted curve, though single readings scatter.

SMILES | LDHA block | D2 PAM-1 | D2 antag | D2 ag-1 | D2 ag-2 | D2 PAM-2 | D3 ag | D2 ag-3
OC(COc1ccc2c(c1)OCO2)CN1CCN(c2ccccc2)CC1 (stereo not drawn) | – | – | 82 | ? | 71 | – | ? | ?
Cc1cccc(C)c1NC(=O)NCCCN1CCN(c2ccccc2)CC1 | – | – | 72.4 | ? | 74.2! | – | ? | ?
CC(=O)c1c(C)[nH]c(C(=O)C(C)OC(=O)c2cnccn2)c1C (stereo not drawn) | – | · | · | · | · | · | · | ·
COc1cc(/C=C/C(O)=C/C(=O)/C=C/c2ccc(O)cc2)ccc1O | – | – | – | – | 48 | – | – | –
CCOC(=O)c1cccc(OCC(O)CNCCOc2ccccc2F)c1 (stereo not drawn) | – | – | 83 | 47 | 81 | – | – | ?
O=C/C=C/c1ccc([N+](=O)[O-])cc1 | – | · | · | · | · | · | · | ·
C=C(C)CN1C(=O)C(=O)N(CC(=C)C)C1=O | – | – | – | – | 90 | – | – | –
CC(NC(=O)CN1CCN(c2ncccn2)CC1)c1ccc(F)cc1 (stereo not drawn) | – | – | – | – | 60 | – | – | –
COc1ccc(CC(=O)NNC2=Nc3cccc4cccc2c34)cc1OC | – | – | – | – | – | – | · | ·
O=C(Nc1ccccc1Br)c1cc2ccc(O)cc2oc1=O | – | · | · | · | · | · | · | ·
CC(C)c1ccc(OCC(O)CN2CCN(c3ccccc3)CC2)cc1 (stereo not drawn) | – | – | 78 | ? | 54 | – | – | ?
O=C(NCCN1CCN(c2ccccc2)CC1)c1cccc(Br)c1 | – | – | 78.0 | – | 89.1 | – | – | –
O=C(COc1coc(CN2CCN(c3ccccc3F)CC2)cc1=O)NC1CCCCC1 | – | – | – | – | – | – | – | –
COc1cc(OC)cc(C(=O)Nc2ccc3oc(-c4ccccc4Cl)nc3c2)c1 | – | · | · | · | · | · | · | ·
COCCNC(=O)c1ccc(CS(=O)(=O)c2ccccc2OC)o1 | – | – | – | – | – | – | · | ·
CCCCN(CC)Cc1c(O)ccc2c(-c3ccccc3)cc(=O)oc12 | – | – | – | – | – | – | · | ·
O=C(CSCC(=O)Nc1cccc2ccccc12)Nc1cccc2ccccc12 | – | · | · | – | · | – | · | ·
Cc1ccc2cc(C(=O)N(C)Cc3ccc(C)o3)[nH]c2c1 | – | · | · | · | · | · | · | ·
O=C(c1cccs1)N1CCC(N2CCN(c3ccccc3)CC2)CC1 | – | – | 54 | ? | 85 | – | 7.1µM | ?
Cn1nc(C(=O)NNC(=O)COc2ccccc2)c2ccccc2c1=O | – | – | – | – | – | – | · | ·
Cc1cccc(NC(=O)CSc2nc3ccccc3c(=O)n2CCn2cc(Cl)cn2)c1C | – | · | · | · | · | · | · | ·
CC(=O)c1sc(NC(C)C)c(C#N)c1N | – | · | · | · | · | · | · | ·
O=C(CCc1nc2ccccc2c(=O)[nH]1)Nc1ccc(Cl)c(Cl)c1 | – | – | 54 | ? | 70 | – | ? | ?
CC(=O)N1CCN(S(=O)(=O)c2cccc(C(=O)Nc3ccc(C)cn3)c2)CC1 | – | – | – | – | – | – | · | ·
CCc1cc(C(=O)OC)c(NC(=O)CC2NCCNC2=O)s1 (stereo not drawn) | – | – | – | – | – | – | · | ·
SMILES | LDHA block | D2 PAM-1 | D2 antag | D2 ag-1 | D2 ag-2 | D2 PAM-2 | D3 ag | D2 ag-3
CC(CCc1ccccc1)NC(=O)CN1CCc2ccccc2C1 (stereo not drawn) | – | – | 68 | – | 71 | – | – | ?
S=C(NCc1ccccn1)Nc1ccccc1 | – | – | – | – | – | – | – | –
COc1ccc(NC(=O)N(C)[C@H]2C[C@H]3c4[nH]c5ccccc5c4CCN3C[C@H]2[C@H](C)O)cc1 | – | · | · | – | · | – | · | ·
Cc1cc(C)c2cc(N)c(Cl)nc2n1 | – | · | · | – | · | – | · | ·
COc1cc(-c2nc(CN3CCN(CC(C)C)C(=O)[C@@H]3C)c(C)o2)ccc1F | – | – | – | – | – | – | · | ·
CN(C)c1cccc(Nc2nc3ccccc3nc2NS(=O)(=O)c2cccs2)c1 | – | · | · | · | · | · | · | ·
O=C(c1cccs1)N1CCN(C/C=C/c2ccccc2)CC1 | – | – | 69 | – | 53 | – | ? | ?
Cc1ccc(NC(=O)CN(C)C(=O)c2cc3cc(Cl)ccc3nc2C)cc1 | – | · | · | · | · | · | · | ·
CCC(NC(C)C)C(O)c1ccc(O)c2[nH]c(=O)ccc12 (stereo not drawn) | – | – | – | – | – | – | ? | –
CCCN(CC1CC1)C(=O)COC(=O)c1oc2c(F)cccc2c1C | – | – | 40.6 | ? | 42.5 | – | – | ?
Fc1ccccc1N1CCN(CC2CC3C=CC2C3)CC1 (stereo not drawn) | – | – | 73.9 | ? | 78.6 | – | ? | ?
N#C/C(=C\c1ccc(-c2ccccc2C(=O)O)o1)c1nc2ccccc2[nH]1 | – | – | – | – | – | – | – | –
COc1ccc2nc3sc(C(=O)NCCN4CCc5ccccc5C4)cc3cc2c1 | – | – | 53.5 | ? | 65.8 | – | – | ?
OC(CN1CCN(c2ccccc2)CC1)c1c[nH]c2ccccc12 (stereo not drawn) | – | – | 54 | – | – | – | – | –
C=CC[C@]12CCc3ccccc3C1N(c1ccc(C(=O)OCC)cc1)C2=O (stereo partly drawn) | – | – | – | – | – | – | – | –
OC(CN1CCCCC1)Cn1c2ccccc2c2cc(Br)ccc21 (stereo not drawn) | – | – | 80 | – | 39 | – | – | –
